Test systems include AAK1; ABL1-nonphosphorylated; ABL1-phosphorylated; ABL2; ACVR1B; ACVR1; ACVR2A; ACVR2B; ACVRL1.
Conditions in all cases: concentration: 1 μM, replicates: in singlicate; n = 1
Another assay deals with T1, ADCK3.
T1 construct: gene CABC1
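Further: KINOMEscan kinase panel screen.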

`CCCCc1nn2ncccc2c1-c1ccnc(Nc2ccc(N3CCN(C)CC3)cc2)n1` [GW684941]: the “%Inh” value is 21% in the assay on AAK1; 95.8% in the assay on ABL1-nonphosphorylated; 98.8% in the assay on ABL1-phosphorylated; 96.8% in the assay on ABL2; 67% in the assay on ACVR1B; 89% with ACVR1. The “%Inh” value in the assay on ACVR2A is listed as 16%; with ACVR2B, 35%; with ACVRL1 it was 51%; in the assay on ADCK3 it was 96.7%.

For the compound `CN1CCN(Cc2cccc(-c3ccc4c(Nc5ccc(Oc6ccccc6)cc5)ccnc4c3)c2)CC1` [GW578342], the “%Inh” value with AAK1 stood at 10%; in the assay on ABL1-nonphosphorylated, 91.6%; in the assay with ABL1-phosphorylated it was 20%; in the assay with ABL2, 23%; in the assay with ACVR1B, 0%; in the assay with ACVR1 it was 0%. The “%Inh” value in the assay on ACVR2A came to 0%; with ACVR2B, 0%; in the assay on ACVRL1, 0%; in the assay on ADCK3 it was 8%.

`Cn1cc(-c2[nH]c3cc(NC(=O)[C@H](N)C4CCCCC4)cc4c3c2C=NNC4=O)cn1`: the “%Inh” value is 99.5% with AAK1; 95.7% in the assay with ABL1-nonphosphorylated; 97.5% in the assay with ABL1-phosphorylated; 30% with ABL2; 3% in the assay on ACVR1B; 58% in the assay with ACVR1. In addition, the “%Inh” value worked out at 81% in the assay with ACVR2A, 44% in the assay on ACVR2B, 0% with ACVRL1 and 0% in the assay with ADCK3.

Consider `COc1ccc(Nc2nccc(NCCNC(=O)c3cc4ccccc4s3)n2)cc1` [GSK1379896], for which the “%Inh” value with AAK1 is 7%; in the assay with ABL1-nonphosphorylated, 0%; with ABL1-phosphorylated, 0%; with ABL2 it was 9%; with ACVR1B, 0%; in the assay on ACVR1 it was 0%. Also, the “%Inh” value in the assay on ACVR2A stood at 0%; in the assay on ACVR2B, 0%; with ACVRL1 it was 0%; in the assay on ADCK3 it was 10%.

Turning to `Cl.Cl.NCC(NC(=O)c1cc(-c2ccccc2)c(-c2ccnc3[nH]ccc23)s1)c1ccccc1` (stereo not shown) [GSK1321561], the “%Inh” value in the assay with AAK1 amounted to 47%; in the assay on ABL1-nonphosphorylated, 89%; with ABL1-phosphorylated, 90%; in the assay with ABL2, 87%; with ACVR1B, 0%; in the assay on ACVR1, 10%. Also, the “%Inh” value stood at 4% in the assay with ACVR2A, 18% in the assay with ACVR2B, 0% with ACVRL1 and 95.3% in the assay on ADCK3.

For the compound `O=C(O)C(F)(F)F.O=C(O)C(F)(F)F.O=c1[nH]ccc2nc(N[C@@H]3CCCNC3)nc(Nc3ccc(S(=O)(=O)N4CCOCC4)cc3)c12` [GSK2177277], the “%Inh” value with AAK1 is reported as 91.6%; in the assay on ABL1-nonphosphorylated it was 47%; with ABL1-phosphorylated, 84%; with ABL2, 46%; with ACVR1B, 2%; in the assay with ACVR1 it was 91.1%. Further, the “%Inh” value stood at 29% with ACVR2A, 53% with ACVR2B, 9% with ACVRL1 and 0% in the assay on ADCK3.

Consider `COc1cc(Nc2nccc(N3CCC(NC(=O)Nc4cccc(C(C)=O)c4)C3)n2)cc(OC)c1OC` (stereo not shown) [GSK1379753], for which the “%Inh” value is 65% with AAK1; 0% with ABL1-nonphosphorylated; 0% with ABL1-phosphorylated; 17% in the assay with ABL2; 0% in the assay with ACVR1B; 0% with ACVR1. The “%Inh” value in the assay with ACVR2A turned out to be 0%; with ACVR2B, 100%; with ACVRL1 it was 0%; in the assay on ADCK3, 0%.

`COc1cc(Nc2nccc(N3CCC(NC(=O)c4cc5ccccc5s4)C3)n2)cc(OC)c1OC` (stereo not shown) [GSK1379760]: the “%Inh” value with AAK1 came out at 58%; with ABL1-nonphosphorylated, 0%; with ABL1-phosphorylated it was 0%; in the assay on ABL2 it was 7%; in the assay on ACVR1B it was 0%; in the assay with ACVR1, 28%. In addition, the “%Inh” value was determined as 16% with ACVR2A, 11% in the assay with ACVR2B, 0% in the assay on ACVRL1 and 0% with ADCK3.

Regarding `Cn1cc(-c2ccc3c(c2)CCN3C(=O)Cc2cccc(F)c2)c2c(N)ncnc21` [GSK2603358], the “%Inh” value in the assay on AAK1 amounted to 18%; in the assay with ABL1-nonphosphorylated, 58%; with ABL1-phosphorylated, 41%; in the assay on ABL2, 35%; in the assay with ACVR1B, 0%; in the assay on ACVR1 it was 0%. Further, the “%Inh” value came to 0% in the assay on ACVR2A, 69% with ACVR2B, 0% in the assay on ACVRL1 and 2% in the assay with ADCK3.

For `O=C(NC1CCN(c2ccnc(Nc3ccc(F)cc3)n2)C1)c1cc2ccccc2s1` (stereo not shown) [GSK1379716], the “%Inh” value in the assay with AAK1 is on record as 7%; in the assay on ABL1-nonphosphorylated, 0%; in the assay with ABL1-phosphorylated, 0%; in the assay on ABL2 it was 21%; in the assay with ACVR1B, 0%; in the assay on ACVR1 it was 0%. The “%Inh” value in the assay on ACVR2A amounted to 0%; with ACVR2B, 5%; in the assay with ACVRL1 it was 11%; in the assay with ADCK3, 24%.

Consider `CCn1c(-c2nonc2N)nc2c(C#CC(C)(C)O)ncc(OCCCCN)c21.O=C(O)C(F)(F)F.O=C(O)C(F)(F)F` [GSK507274], for which the “%Inh” value with AAK1 came out at 41%; with ABL1-nonphosphorylated, 0%; in the assay with ABL1-phosphorylated, 4%; in the assay with ABL2, 11%; in the assay with ACVR1B it was 0%; in the assay with ACVR1, 3%. For the same compound, the “%Inh” value in the assay with ACVR2A was 7%; in the assay on ACVR2B, 0%; with ACVRL1, 0%; with ADCK3 it was 26%.

`Cl.Cl.NCC(NCc1ccc(-c2ccnc3[nH]ccc23)s1)c1ccccc1` (stereo not shown) [GSK1321565]: the “%Inh” value in the assay with AAK1 is given as 67%; with ABL1-nonphosphorylated, 0%; in the assay with ABL1-phosphorylated, 0%; in the assay with ABL2, 1%; with ACVR1B it was 0%; in the assay with ACVR1, 18%. The “%Inh” value was determined as 0% in the assay with ACVR2A, 0% in the assay on ACVR2B, 0% in the assay on ACVRL1 and 25% in the assay on ADCK3.

In the case of `O=C(Nc1cccc(Oc2ccc3nc(NC(=O)C4CC4)cn3n2)c1)c1ccccc1C(F)(F)F`, the “%Inh” value in the assay on AAK1 was found to be 45%; in the assay with ABL1-nonphosphorylated, 100%; in the assay with ABL1-phosphorylated it was 90%; with ABL2 it was 79%; in the assay on ACVR1B, 0%; with ACVR1 it was 0%. Further, the “%Inh” value in the assay with ACVR2A worked out at 16%; in the assay on ACVR2B, 34%; with ACVRL1, 0%; in the assay with ADCK3, 3%.

On to `Cc1ccc(S(=O)(=O)Nc2ccc(Nc3nccc(Nc4cccc5[nH]ncc45)n3)cc2)cc1` [GSK581271], for which the “%Inh” value in the assay with AAK1 was 27%; with ABL1-nonphosphorylated, 11%; in the assay on ABL1-phosphorylated it was 31%; in the assay with ABL2 it was 64%; in the assay on ACVR1B, 8%; in the assay with ACVR1 it was 32%. The “%Inh” value in the assay on ACVR2A is recorded as 0%; with ACVR2B it was 57%; in the assay on ACVRL1, 30%; in the assay with ADCK3, 41%.

For the compound `COc1cccc(-c2ccc3c(NC(=O)C4CC4)n[nH]c3n2)c1` [SB-710903], the “%Inh” value in the assay on AAK1 is recorded as 12%; with ABL1-nonphosphorylated, 83%; with ABL1-phosphorylated, 76%; with ABL2 it was 24%; with ACVR1B, 0%; in the assay on ACVR1 it was 18%. Further, the “%Inh” value is on record as 0% in the assay on ACVR2A, 22% in the assay on ACVR2B, 0% with ACVRL1 and 3% in the assay with ADCK3.

As for `COc1ccc(CNC(=O)NC2CCN(c3ccnc(Nc4ccc(F)cc4)n3)CC2)cc1` [GSK1379788], the “%Inh” value with AAK1 is on record as 13%; in the assay with ABL1-nonphosphorylated, 0%; in the assay with ABL1-phosphorylated it was 0%; with ABL2 it was 0%; in the assay with ACVR1B, 0%; with ACVR1, 0%. Also, the “%Inh” value amounted to 0% in the assay on ACVR2A, 0% with ACVR2B, 0% with ACVRL1 and 9% in the assay on ADCK3.
